Among the data in PubChem BioAssay (NCI) are growth values, retold here.

SMILES strings stand for the structures. The panel holds about 83,000 compounds, 20% with a hit somewhere; the sample as a whole holds those more often.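 How to read the values: 0–100, growth inhibition (40 = 60% inhibited); 0, no net growth; -100 to 0, cell death (-40 = 40% of starting cells died; -100 = all dead).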 Calls of active or inactive are those of the source. The calls were made as follows: active = growth percent below 10; inactive = the rest.

The subject of the assay is COLO 205 colon. In words: NCI-60 one-dose screen, 48 h (100 = growth as untreated, 0 = no growth, -100 = all killed). The settings on record: 10 µM unless noted.
Regarding `Cc1ccc(NC(=O)CN2CCN(c3ncnc4c3cnn4-c3ccccc3)CC2)cc1`, the growth was 111% (inactive).
Consider `COc1cc(OC)cc(C(=O)Nc2cccc(-c3cn(-c4ccc(S(N)(=O)=O)cc4)nn3)c2)c1`, for which the growth is 109% (inactive).
As to `CCN(CC)c1ccc(/C=N/Nc2nc(-c3ccc(Br)cc3)cs2)c(O)c1`, the growth is 58.3% (inactive).
Next, `Cn1cc(-c2cc(N)n3nc(-c4c[nH]c5ccccc45)cc3n2)c2cc(Br)cnc21`: -89.3% (active); `C#C[C@]1(O)CC[C@H]2[C@@H]3CC=C4c5sc(-c6ccc(O)c(O)c6)nc5CC[C@]4(C)[C@H]3CC[C@@]21C`: -80.2% (active); `Cc1ccc(NCC(=O)Cn2cc(COc3ccc(C=Nc4cnc5ccccc5c4)cc3)nn2)cc1`: 114% (inactive).
Next, `CN(C)CCOc1ccc(C(=O)C2[C@H](c3ccc(Cl)cc3)[C@@H](c3ccccc3)NC23C(=O)Nc2ccccc23)cc1` (stereo partly drawn): -63.2% (active).
Take `CC(C)(C)OC(=O)/C=C/c1cccc2c1C(=O)NC(C)(c1cc3cc(Cl)ccc3oc1=O)N2` (stereo not drawn): the growth was 19.4% (inactive).
With `CCOC(=O)/C=C/c1cccc2c1C(=O)NC(C)(c1cc3cc(Cl)ccc3oc1=O)N2` (stereo not drawn) the figure was 31.7% (inactive).
Next, `N=C1N=C(SCc2nc3ccccc3[nH]2)NC(=O)/C1=C/c1ccc(Cl)cc1`: 110% (inactive); `CC(C)CSc1nc(NCCc2c[nH]c3ccccc23)c(C#N)c(-c2ccccc2)n1`: 50.2% (inactive).
With `COc1cc(-c2cc(-c3cccc(OCC(=O)O)c3)[nH]c(=O)c2C#N)cc(OC)c1OC` the figure was 119% (inactive); with `COc1ccc(C(SCCNCc2cc(N(C)C)ccn2)(c2ccccc2)c2ccccc2)cc1`, -78% (active); with `Cc1cccc(-c2nc(Nc3ccc(C)c(S(N)(=O)=O)c3)c3ccccc3n2)c1`, 37.8% (inactive).
For the compound `Cn1cc(-c2cc(N)n3nc(-c4cn(C)c5ccccc45)cc3n2)c2cc(Br)ccc21`, the growth is -79.1% (active).
With `CC12CC[C@@H]3[C@]4(C)COC(c5cn[nH]c5-c5cccc(Cl)c5)O[C@@H]4CC[C@@]3(C)[C@@H]1CC(C1=CCOC1=O)O2` (stereo partly drawn) the figure was 18.3% (inactive); with `Cc1ccc(C2CC(c3ccc(S(=O)(=O)NCCNc4nc(Nc5ccc(F)cc5)nc(N(C)C)n4)cc3)=Nc3c(N)nc(N)nc3N2)cc1` (stereo not drawn), 54.8% (inactive); with `O=C(NN1C(=O)/C(=C/C=C/c2ccc([N+](=O)[O-])o2)SC1=S)c1ccc(Cl)cc1`, -94.8% (active).
Next, `COc1ccc(NC(=O)Cn2c3c(sc2=O)[C@H]2[C@@H](O)[C@@H](O)[C@H](O)[C@@H]2CS3)cc1`: 117% (inactive); `CC1(C)CC[C@]2(C(=O)O)CC[C@]3(C)C(=CCC4[C@@]5(C)C[C@@H](O)[C@@H]6OC(c7ccco7)OC[C@@]6(C)C5CC[C@]43C)C2C1` (stereo partly drawn): -86.9% (active); `C#CCOc1ccc(/C=N/Nc2nc(-c3ccc(Cl)cc3)cs2)cc1OC`: 54.7% (inactive).
`CCCCCCCCOc1cccc(S(=O)(=O)Nc2ccc(C)cc2C(=O)O)c1`: the growth is 112% (inactive).
With `Nc1nnc(-c2c[nH]c3ccc(Br)cc23)c(-c2c[nH]c3ncc(Br)cc23)n1` the figure was 48.3% (inactive); with `O=C(c1ccccc1)c1ccc2nc(-c3ccc(F)cc3)[nH]c2c1`, 85.8% (inactive); with `Cn1cc(-c2cc(N)n3nc(-c4cn(C)c5ccc(Cl)cc45)cc3n2)c2ccccc21`, 117% (inactive).
With `O=C(CSc1nc2ccccc2c(=O)[nH]1)NCCN1CCCCC1` the figure was 99% (inactive).
With `CCCn1cc(-c2nc(Nc3ccc(C(=O)NCCCCNc4cccc5c4C(=O)N(C4CCC(=O)NC4=O)C5=O)cc3)nc3[nH]ccc23)cn1` (stereo not drawn) the figure was -10.3% (active); with `CCOC(=O)C1=C(N)N(c2ccccc2)C2=C(C(=O)CC(C)(C)C2)C1c1ccccc1Cl` (stereo not drawn), 65.3% (inactive).
With `Cc1ccc(-c2nc(C#N)c(S(=O)(=O)N3CCN(S(=O)(=O)c4ccc(Cl)cc4)CC3)o2)cc1`, the growth is 124% (inactive).
Next, `O=c1[nH]c2ccc(Cl)cc2cc1CSc1nccc(-c2ccc(Cl)cc2)n1`: 71.7% (inactive).
Consider `CC1(C)CC[C@]2(C(=O)O)CC[C@]3(C)C(=CCC4[C@@]5(C)C[C@@H](O)[C@@H]6OC(c7ccc(F)cc7)OC[C@@]6(C)C5CC[C@]43C)C2C1` (stereo partly drawn), for which the growth is -2.36% (active).
Next, `C=C1CC[C@@H]2[C@]3(C)COC(c4ccccc4)O[C@@H]3CC[C@@]2(C)[C@@H]1C/C=C1/C(=O)OCC1OC(C)=O` (stereo partly drawn): -76.4% (active); `Cc1cccc(Nc2nc3ccccc3nc2/C=C/c2ccc(F)cc2)c1`: 106% (inactive).
Next, `Brc1ccc(N/N=C/c2c[nH]c3ccc(Br)cc23)nc1`: -89.1% (active); `C=C1CC[C@@H]2[C@]3(C)COC(c4cn[nH]c4-c4ccc(C)cc4)O[C@@H]3CC[C@@]2(C)[C@@H]1C/C=C1/C(=O)OCC1O` (stereo partly drawn): 12.8% (inactive).
Next, `O=C(Cn1c(/C=C/c2ccccc2)nc2ccccc2c1=O)Nc1ccc(Cl)cc1`: 78.4% (inactive); `CC1(C)CC[C@]2(C(=O)O)CC[C@]3(C)C(=CCC4[C@@]5(C)C[C@@H](O)[C@@H]6OC(c7ccccc7Br)OC[C@@]6(C)C5CC[C@]43C)C2C1` (stereo partly drawn): -36.9% (active).
For the compound `C=C1CCC2C3(C)COC(c4ccco4)OC3CCC2(C)C1CC(Sc1ccccc1)C1=CCOC1=O` (stereo not drawn), the growth is 98% (inactive).
